# Screening results: PubChem, Broad Institute
# Pf Dd2 growth = inhibitors of Plasmodium falciparum Dd2 growth; actives 2.3% (n = 94,000); activity change, % at 10 µM; P. falciparum Dd2 growth, SYBR Green, 72 h; stronger effect = lower value; AID 1159554; in the data active = activity change below about -80%; inconclusive = no clear call, values can overlap the other calls
# C diff growth = C. difficile growth inhibition; Clostridium difficile clinical isolate growth, OD600, 24 h; stronger effect = lower value; growth activity, negative = inhibition, % at 16 µg/mL (by protocol); actives 0.25% (n = 86,000); AID 1259249;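 active = mean growth activity at or below -80% and every replicate also at or below -80%; inconclusive = mean at or below -80% but some replicate above -80%; inactive = mean growth activity above -80%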;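 note: 0% = DMSO wells and -100% = levofloxacin 16 µg/mL wells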
# T cruzi growth-1 = T. cruzi proliferation inhibition | T. cruzi beta-gal in NIH3T3, GalScreen luminescence, 90 h | inhibition, % at 8.34 µM | actives 5.9% (n = 77,000);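 active = mean inhibition above about 93%, with at least 55% of replicates each passing it, limit read from the data, passing the limit was not always enough; inconclusive = only one of those two conditions holds; inactive = neither condition holds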
# T cruzi growth-2 = blocks T. cruzi growth in NIH3T3 host cells. T. cruzi beta-gal in NIH3T3, GalScreen luminescence, 90 h. actives 72% (n = 5,600). shares compounds with T cruzi growth-1. inhibition, % at 8.35 µM. AID 651739;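 active = mean replicate inhibition above about 95% and at least 55% of replicates individually reaching it, limit read from the data; inconclusive = only one of the two criteria is met; inactive = neither criterion is met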
# T cruzi growth-3 = inhibitors of T. cruzi proliferation; shares compounds with T cruzi growth-1; AID 651740; actives 21% (n = 5,600); inhibition, % at 2.09 µM; T. cruzi beta-gal in NIH3T3, GalScreen luminescence, 90 h;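 active = mean inhibition above about 95%, with at least 55% of replicates also reaching it, limit read from the data; inconclusive = meets just one of the two conditions; inactive = meets neither condition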;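 note: plate controls were neutral control median for no effect and positive control median for full effect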
# 3T3 cytotox = kills mouse NIH/3T3 fibroblasts | shares compounds with T cruzi growth-1 | NIH/3T3 viability, CellTiter-Glo ATP luminescence, 90 h | cytotoxicity (signal decrease), % at 8.35 µM | actives 14% (n = 5,600);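 active = mean signal decrease across replicates above about 35% based on untreated-well scatter, with enough replicates individually passing, limit read from the data; inconclusive = no rule stated though some were filed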;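 note: 0% = median of neutral control wells and 100% = median of positive control wells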
# 3T3 cytotox 2 = cytotoxicity in mouse NIH/3T3 fibroblasts; shares compounds with T cruzi growth-1; actives 56% (n = 5,600); inhibition, % at 24.9 µM; NIH/3T3 viability, CellTiter-Glo ATP luminescence, 90 h;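 active = mean loss of cell viability signal at or above a set limit, and enough replicates individually reaching it; inconclusive = meets only the mean limit or only the replicate share; inactive = meets neither condition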;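 note: 0% = median of neutral control wells and 100% = median of positive control wells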
# The depositor's hits bear a star; u = inconclusive; x = no result shown. Hits are enriched below; roughly 6.7% of the tested compounds scored in any of these assays.
SMILES,Pf Dd2 growth,C diff growth,T cruzi growth-1,T cruzi growth-2,T cruzi growth-3,3T3 cytotox,3T3 cytotox 2
Cc1ccc(S(=O)(=O)Nc2ccc3c(c2)C(=O)N([C@@H](C)CO)C[C@H](C)[C@H](CN(C)C(=O)c2ccncc2)OCCCC[C@@H](C)O3)cc1,-4,x,-17,x,x,x,x
C[C@@H]1CCCCO[C@@H](CN(C)Cc2ccccc2)[C@@H](C)CN([C@H](C)CO)C(=O)c2cc(NC(=O)Nc3cccc4ccccc34)ccc2O1,32,0,x,x,x,x,x
Cc1noc(C)c1S(=O)(=O)Nc1ccc2c(c1)C(=O)N([C@@H](C)CO)C[C@H](C)[C@H](CN(C)C(=O)Cc1ccccc1)OCCCC[C@H](C)O2,-53,5,-37,x,x,x,x
O=C(Nc1ccc(F)cc1)N1CCCCN2[C@H](C1)[C@H](c1ccc(-c3ccccc3F)cc1)[C@@H]2CO,20,26,u,109*,51,32,65*
CC(C)CC#Cc1ccc2c(c1)O[C@@H](CN(C)C(=O)Nc1ccccc1)[C@H](C)CN([C@H](C)CO)S2(=O)=O,-43,2,121*,108*,93,23,88*
CC(C)NC(=O)Nc1ccc2c(c1)C(=O)N([C@H](C)CO)C[C@@H](C)[C@@H](CN(C)Cc1ccccc1)OCCCC[C@@H](C)O2,31,4,36,x,x,x,x
Cc1ccccc1S(=O)(=O)N1CC[C@@H]2[C@H]1c1cc(-c3ccc(F)cc3)ccc1N[C@@H]2CO,-4,8,39,x,x,x,x
CC(C)NC(=O)Nc1ccc2c(c1)C(=O)N(C)[C@H]1CC[C@H](CC(=O)NC3CCCCC3)O[C@H]1CO2,11,-1,6,x,x,x,x
O=C(C[C@H]1CC[C@H]2[C@@H](COC[C@@H](O)CN2Cc2cc(F)ccc2F)O1)N[C@@H]1CCN(Cc2ccccc2)C1,-73,6,99*,70,66,-5,-9
COc1ccc(CN(C)C[C@H]2Oc3ccc(NS(=O)(=O)c4c(C)noc4C)cc3C(=O)N([C@H](C)CO)C[C@H]2C)cc1,24,-1,20,x,x,x,x
O=C(Cc1ccccn1)NCC[C@@H]1CC[C@H](NS(=O)(=O)c2ccc(F)cc2)[C@H](CO)O1,9,-2,6,x,x,x,x
Cc1ccc(-c2ccc3c(c2)O[C@@H](CN(C)Cc2ccc(F)cc2)[C@@H](C)CN([C@H](C)CO)S3(=O)=O)cc1,-69,8,92,x,x,x,x
Cc1ccc(S(=O)(=O)N(C)C[C@H]2Oc3ccc(NS(=O)(=O)c4cccs4)cc3CC(=O)N([C@H](C)CO)C[C@@H]2C)cc1,-49,2,74,x,x,x,x
C[C@@H]1CCCCO[C@H](CN(C)Cc2ccc3c(c2)OCO3)[C@@H](C)CN([C@@H](C)CO)C(=O)c2cc(NC(=O)Nc3ccc(F)cc3)ccc2O1,-70,11,105*,102*,104*,13,105*
C[C@H](CO)N1C[C@H](C)[C@H](CN(C)C(=O)c2ccccc2F)Oc2ncc(C#Cc3cccc(F)c3)cc2C1=O,-77,2,93,x,x,x,x
COc1cccc(S(=O)(=O)N(C)C[C@H]2OCc3ccccc3-c3ccccc3C(=O)N([C@@H](C)CO)C[C@@H]2C)c1,-1,-11,74,x,x,x,x
C[C@@H]1CN([C@H](C)CO)C(=O)c2cc(NC(=O)Nc3ccc4c(c3)OCO4)ccc2O[C@@H]1CN(C)S(=O)(=O)c1cccs1,8,3,-11,x,x,x,x
C/C=C/c1ccc2c(c1)O[C@H](CN(C)Cc1ccccc1)[C@@H](C)CN([C@@H](C)CO)S2(=O)=O,-2,8,117*,100*,104*,14,104*
C[C@@H]1CN([C@@H](C)CO)C(=O)c2cc(NC(=O)Nc3ccc(F)cc3)ccc2O[C@@H](C)CCCCO[C@@H]1CN(C)CC1CCCCC1,u,1,117*,99*,43,u,103*
C[C@H](CO)N1C[C@H](C)[C@H](CN(C)Cc2ccccn2)Oc2cc(C#CC3CC3)ccc2S1(=O)=O,-23,-3,59,x,x,x,x
C/C=C/c1ccc([C@H]2[C@H]3CN(C(=O)Nc4ccc(OC)cc4)CCCCN3[C@H]2CO)cc1,-16,0,42,x,x,x,x
C[C@@H]1CN([C@H](C)CO)S(=O)(=O)c2ccc(-c3ccc(C#N)cc3)cc2O[C@@H]1CN(C)Cc1cccc(F)c1,3,18,x,x,x,x,x
